# Experimental data published in PubChem BioAssay.
# Values joined by “and” are separate entries in the source; they are usually repeats but may differ in a detail not shown here. Identical values can stand only once. Inconclusive results are not listed. Active and inactive are the calls of the source.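 The calls were made as follows, unless noted: active = thallium flux through the channel raised or lowered by more than 3 SD from vehicle-only wells, actives on both sides; inactive = the rest.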
# How the values were obtained:
# [1] = growth inhibition of DIPG glioma cells, dose response, cell-based, JHH-DIPG-1, MIPE4.0, CellTiter-Glo, qHTS (AID 1347062; cut-off not given, nearly all actives have AC50 up to about 27 µM;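 as to AC50: cells exposed to compound for two days before readout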); conditions: JHH-DIPG-1 viability, CellTiter-Glo ATP luminescence
# [2] = Cy5 fluorescence interference with SSB-bound oligo, artefact control for HCV NS3 helicase inhibitor project, biochemical, NIH Clinical Collection, E. coli SSB (AID 743268; call rule not given here)
# [3] = test system: Hepatitis C virus NS3 helicase; test: HCV NS3 helicase inhibitors, primary screen, biochemical, fluorescence polarization, NIH Clinical Collection (AID 743270; call rule not given here); conditions: NS3 helicase binding to Cy5-dT15 DNA, stronger effect = higher value, concentration not given here
# [4] = target: Single-stranded DNA-binding protein (Escherichia coli (strain K12)) (UniProt P0AGE0); test: E. coli SSB displacement from DNA, counter-screen for HCV NS3 helicase inhibitor project, biochemical, fluorescence polarization, NIH Clinical Collection (AID 743271; in the data active = inhibition above about 28%); conditions: stronger effect = higher value, concentration not given here
# [5] = fluorescence interference in NS3h assay format, artefact control for HCV NS3 helicase inhibitor project, biochemical, NIH Clinical Collection (AID 743272; call rule not given here;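 also: HCV NS3 helicase with a Cy5 labelled single stranded DNA probe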); conditions: fluorescence interference counterscreen, stronger effect = lower value
# F380Y = test: modulators of BK channel variants, profiling panel, selectivity assay, cell-based, U2OS BacMam, thallium flux, beta subunits (AID 1259406); conditions: at 30 µM;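 also: initial slope of Thallos dye fluorescence rise after thallium is added; log ratio against the mean of 0.3% DMSO vehicle wells on the same plate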
# F380Y/beta1 = test: as above; conditions: at 30 µM
# F380Y/beta2Delta = test: as above; conditions: at 30 µM
# F380Y/beta4 = test: as above; conditions: at 30 µM
# R275C = test: as above; conditions: at 30 µM
# R275C/beta1 = test: as above; conditions: at 30 µM
# R275C/beta2Delta = test: as above; conditions: at 30 µM
# R275C/beta4 = test: as above; conditions: at 30 µM
# R275C/Slo1WT/beta2 = test: as above; conditions: at 30 µM
# [6] = JHH-DIPG-1 glioma cell viability, MIPE5.0 library, CellTiter-Glo luminescence, qHTS (AID 1347067; cut-off not given, nearly all actives have AC50 up to about 26 µM;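 also: cells exposed to compound for 48 hours before readout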); conditions: JHH-DIPG-1 glioma viability, CellTiter-Glo ATP luminescence
# [7] = target: Calcium-activated potassium channel subunit alpha-1 (Homo sapiens) + Leucine-rich repeat-containing protein 26 (Homo sapiens) (UniProt Q12791+Q2I0M4); test: modulators of BK channel variants, profiling panel, selectivity assay, cell-based, U2OS BacMam, thallium flux, beta subunits (AID 1259406); conditions: F380Y/Slo1WT/gamma1, at 30 µM;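 also: initial slope of Thallos dye fluorescence rise after thallium is added; log ratio against the mean of 0.3% DMSO vehicle wells on the same plate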
# Sequence of Calcium-activated potassium channel subunit alpha-1 (Homo sapiens) + Leucine-rich repeat-containing protein 26 (Homo sapiens) (Q2I0M4 whole entry, looked up, one chain of several): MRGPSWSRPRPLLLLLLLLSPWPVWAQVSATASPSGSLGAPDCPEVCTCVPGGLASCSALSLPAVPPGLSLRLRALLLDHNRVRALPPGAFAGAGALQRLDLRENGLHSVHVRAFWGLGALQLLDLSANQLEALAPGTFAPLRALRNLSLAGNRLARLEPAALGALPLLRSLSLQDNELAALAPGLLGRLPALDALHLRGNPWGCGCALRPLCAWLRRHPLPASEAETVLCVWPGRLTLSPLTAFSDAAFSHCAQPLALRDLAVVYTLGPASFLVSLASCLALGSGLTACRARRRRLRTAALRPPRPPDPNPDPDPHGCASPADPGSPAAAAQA
# [8] = LFS_MB_P medulloblastoma growth inhibition, cell-based, chromothripsis tumors, cisplatin or BGB combos (AID 1671449; in the data active = inhibition above about 80%;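 also: cells exposed for 96 hours; 0% = vehicle DMSO and 100% = killing by high DMSO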); conditions: LFS_MB_P medulloblastoma cells
# [9] = HDN33 neuroblastoma growth inhibition, cell-based, chromothripsis tumors, cisplatin or BGB combos (AID 1671450; in the data active = inhibition above about 80%;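 also: cells exposed to compound for four days; 0% = vehicle DMSO and 100% = cell killing by high DMSO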); conditions: HDN33 neuroblastoma cells, stronger effect = higher value
# [10] = ICB984 medulloblastoma cell growth inhibition, synergistic combos for chromothripsis tumors, cisplatin or BGB combos (AID 1671451; call rule not given here;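 also: cells exposed for 96 hours before readout; 0% = vehicle DMSO and 100% = killing by high DMSO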); conditions: ICB984 medulloblastoma cells, drug combinations, stronger effect = higher value
# [11] = HTB85 osteosarcoma cell growth inhibition, synergistic combos for chromothripsis tumors, BGB or cisplatin IC20 combos (AID 1671453; in the data active = inhibition above about 80%;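 also: cells exposed for 96 hours before readout; 0% = vehicle DMSO and 100% = high DMSO killing control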); conditions: HTB85 osteosarcoma cells, drug combinations, stronger effect = higher value
smiles,measurement,setting,value
C[C@@H]1C[C@@H]([C@H](O)CC2CC(=O)NC(=O)C2)C(=O)[C@@H](C)C1,AC50,[1],0.743 µM (active)
O=c1[nH]c2ccccc2n1CCCN1CCC(n2c(=O)[nH]c3cc(Cl)ccc32)CC1,outcome,[1],inactive
Clc1ccc(COC(Cn2ccnc2)c2ccc(Cl)cc2Cl)cc1 (stereo not drawn),fluorescence ratio,[2],1.02 (inactive)
same,inhibition,[3],3.18% (inactive)
same,inhibition,[4],4.1% (inactive)
same,fluorescence ratio,[5],0.94 (inactive)
same,log fold change Tl+ flux,F380Y,-0.0888 (inactive)
same,log fold change Tl+ flux,F380Y/beta1,-0.0732 (inactive)
same,log fold change Tl+ flux,F380Y/beta2Delta,-0.182 (active)
same,log fold change Tl+ flux,F380Y/beta4,-0.321 (active)
same,log fold change Tl+ flux,R275C,-0.00134 (inactive)
same,log fold change Tl+ flux,R275C/beta1,0.0779 (inactive)
same,log fold change Tl+ flux,R275C/beta2Delta,0.0329 (inactive)
same,log fold change Tl+ flux,R275C/beta4,0.279 (active)
same,log fold change Tl+ flux,R275C/Slo1WT/beta2,-0.0527 (inactive)
CN(C)[C@@H]1C(=O)C(C(N)=O)=C(O)[C@@]2(O)C(=O)C3=C(O)c4c(O)cccc4[C@@](C)(O)[C@H]3[C@H](O)[C@@H]12,fluorescence ratio,[2],1.03 (inactive)
same,inhibition,[3],-4.09% (inactive)
same,inhibition,[4],4.86% (inactive)
same,fluorescence ratio,[5],0.85 (inactive)
same,outcome,[1],inactive
same,outcome,[6],inactive
same,log fold change Tl+ flux,F380Y,0.018 (inactive)
same,log fold change Tl+ flux,F380Y/beta1,0.0522 (inactive)
same,log fold change Tl+ flux,F380Y/beta2Delta,-0.0529 (inactive)
same,log fold change Tl+ flux,F380Y/beta4,-0.0391 (inactive)
same,log fold change Tl+ flux,[7],0.0226 (inactive)
same,log fold change Tl+ flux,R275C,-0.057 (inactive)
same,log fold change Tl+ flux,R275C/beta1,0.0468 (inactive)
same,log fold change Tl+ flux,R275C/beta2Delta,-0.0649 (inactive)
same,log fold change Tl+ flux,R275C/beta4,0.0299 (inactive)
same,log fold change Tl+ flux,R275C/Slo1WT/beta2,-0.0058 (inactive)
CN(C)[C@@H]1C(=O)C(C(N)=O)=C(O)[C@@]2(O)C(=O)C3=C(O)c4c(O)cccc4[C@@](C)(O)[C@H]3C[C@@H]12,outcome,[1],inactive
same,outcome,[6],inactive
CN1C(=O)CCS(=O)(=O)C1c1ccc(Cl)cc1 (stereo not drawn),outcome,[1],inactive
same,outcome,[6],inactive
COc1ccc(C(CN(C)C)C2(O)CCCCC2)cc1 (stereo not drawn),fluorescence ratio,[2],1.07 (inactive)
same,inhibition,[3],-2.77% (inactive)
same,inhibition,[4],1.44% (inactive)
same,fluorescence ratio,[5],0.93 (inactive)
same,outcome,[1],inactive
same,log fold change Tl+ flux,F380Y,0.00861 (inactive)
same,log fold change Tl+ flux,F380Y/beta1,-0.0404 (inactive)
same,log fold change Tl+ flux,F380Y/beta2Delta,-0.0103 (inactive)
same,log fold change Tl+ flux,F380Y/beta4,0.00869 (inactive)
same,log fold change Tl+ flux,[7],-0.00535 (inactive)
same,log fold change Tl+ flux,R275C,-0.109 (inactive)
same,log fold change Tl+ flux,R275C/beta1,0.0103 (inactive)
same,log fold change Tl+ flux,R275C/beta2Delta,-0.0272 (inactive)
same,log fold change Tl+ flux,R275C/beta4,0.0192 (inactive)
same,log fold change Tl+ flux,R275C/Slo1WT/beta2,0.0327 (inactive)
O=C(O)CCCc1ccc(N(CCCl)CCCl)cc1,fluorescence ratio,[2],1.06 (inactive)
same,inhibition,[3],-5% (inactive)
same,inhibition,[4],-4.29% (inactive)
same,fluorescence ratio,[5],1.01 (inactive)
same,AC50,[6],16.6 µM (active)
same,inhibition,"[8]; at 0.5 µM, stronger effect = higher value",-42.9% (inactive)
same,inhibition,"[8]; measured here: combination with BGB IC20, at 0.005 µM",-28.5%
same,inhibition,"[8]; measured here: combination with BGB IC40, at 0.005 µM",-27.3%
same,inhibition,"[8]; measured here: combination with BGB IC40, at 0.05 µM",-24.4%
same,inhibition,"[8]; measured here: combination with cisplatin, at 0.5 µM, stronger effect = higher value",-49.6%
same,inhibition,"[8]; measured here: combination with cisplatin, at 5 µM, stronger effect = higher value",-22.6%
same,inhibition,"[9]; BGB combo, at 5 µM",-4.28%
same,inhibition,[9]; at 0.5 µM,-4.71% (inactive)
same,inhibition,"[9]; cisplatin combo, at 5 µM",-10.3%
same,inhibition,"[9]; measured here: with BGB IC20 combination, at 0.5 µM",-8.37%
same,inhibition,"[9]; measured here: with cisplatin IC20 combination, at 0.5 µM",15.9%
same,inhibition,"[9]; single agent, at 5 µM",-10.9%
same,inhibition,"[10]; BGB IC20 combo, at 0.005 µM",-3.85%
same,inhibition,"[10]; BGB IC40 combo, at 0.005 µM",-23.1%
same,inhibition,"[10]; BGB IC40 combo, at 0.05 µM",-2.9%
same,inhibition,[10]; at 0.5 µM,-29% (inactive)
same,inhibition,"[10]; cisplatin combo, at 0.05 µM",-2.9%
same,inhibition,"[10]; cisplatin combo, at 0.5 µM",-34.6%
same,inhibition,"[10]; cisplatin combo, at 5 µM",-18.5%
same,inhibition,"[10]; measured here: 5 uM single agent, at 5 µM",-8.66%
same,inhibition,[11]; at 0.5 µM,-18.7% (inactive)
same,inhibition,"[11]; measured here: with BGB IC20, at 0.5 µM",-46.7%
same,inhibition,"[11]; measured here: with BGB IC20, at 5 µM",-21.9%
same,inhibition,"[11]; measured here: with cisplatin IC20, at 0.5 µM",-11%
same,inhibition,"[11]; measured here: with cisplatin IC20, at 5 µM",-8.05%
same,inhibition,"[11]; single agent, at 5 µM",-6.46%
same,log fold change Tl+ flux,F380Y,-0.0169 (inactive)
same,log fold change Tl+ flux,F380Y/beta1,0.0024 (inactive)
same,log fold change Tl+ flux,F380Y/beta2Delta,0.0059 (inactive)
same,log fold change Tl+ flux,F380Y/beta4,-0.0475 (inactive)
same,log fold change Tl+ flux,[7],-0.00393 (inactive)
same,log fold change Tl+ flux,R275C,-0.0229 (inactive)
same,log fold change Tl+ flux,R275C/beta1,-0.022 (inactive)
same,log fold change Tl+ flux,R275C/beta2Delta,0.041 (inactive)
same,log fold change Tl+ flux,R275C/beta4,-0.00696 (inactive)
same,log fold change Tl+ flux,R275C/Slo1WT/beta2,0.0346 (inactive)
N[C@@H](Cc1ccc(N(CCCl)CCCl)cc1)C(=O)O,AC50,[1],23.5 µM (active)
CCC1(c2ccc(N)cc2)CCC(=O)NC1=O (stereo not drawn),fluorescence ratio,[2],1.03 (inactive)
same,inhibition,[3],-2.27% (inactive)
same,inhibition,[4],-2% (inactive)
same,fluorescence ratio,[5],1.04 (inactive)
same,outcome,[6],inactive
same,log fold change Tl+ flux,F380Y,0.023 (inactive)
same,log fold change Tl+ flux,F380Y/beta1,-0.0309 (inactive)
same,log fold change Tl+ flux,F380Y/beta2Delta,-0.00163 (inactive)
same,log fold change Tl+ flux,F380Y/beta4,-0.00944 (inactive)
same,log fold change Tl+ flux,[7],-0.0199 (inactive)
same,log fold change Tl+ flux,R275C,0.0191 (inactive)
same,log fold change Tl+ flux,R275C/beta1,-0.00575 (inactive)
same,log fold change Tl+ flux,R275C/beta2Delta,-0.0116 (inactive)
same,log fold change Tl+ flux,R275C/beta4,0.0132 (inactive)
same,log fold change Tl+ flux,R275C/Slo1WT/beta2,0.0134 (inactive)
CCCC(C)(COC(N)=O)COC(=O)NC(C)C (stereo not drawn),fluorescence ratio,[2],1.01 (inactive)
same,inhibition,[3],-6.82% (inactive)
same,inhibition,[4],-2% (inactive)
same,fluorescence ratio,[5],0.93 (inactive)
same,log fold change Tl+ flux,F380Y,0.0133 (inactive)
same,log fold change Tl+ flux,F380Y/beta1,0.0587 (inactive)
same,log fold change Tl+ flux,F380Y/beta2Delta,-0.0375 (inactive)
same,log fold change Tl+ flux,F380Y/beta4,0.0106 (inactive)
same,log fold change Tl+ flux,[7],0.00552 (inactive)
same,log fold change Tl+ flux,R275C,0.0157 (inactive)
same,log fold change Tl+ flux,R275C/beta1,0.044 (inactive)
same,log fold change Tl+ flux,R275C/beta2Delta,0.0245 (inactive)
same,log fold change Tl+ flux,R275C/beta4,0.0318 (inactive)
same,log fold change Tl+ flux,R275C/Slo1WT/beta2,0.0148 (inactive)
CC(NC(C)(C)C)C(=O)c1cccc(Cl)c1 (stereo not drawn),fluorescence ratio,[2],1.04 (inactive) and 1.06 (inactive)
same,inhibition,[3],-3.56% (inactive) and 3.56% (inactive)
same,inhibition,[4],-3.18% (inactive) and 3.75% (inactive)
same,fluorescence ratio,[5],1 (inactive)
same,outcome,[1],inactive
same,outcome,[6],inactive
same,log fold change Tl+ flux,F380Y,0.0198 (inactive) and -0.0218 (inactive)
same,log fold change Tl+ flux,F380Y/beta1,-0.0211 (inactive) and 0.0228 (inactive)
same,log fold change Tl+ flux,F380Y/beta2Delta,-0.0525 (inactive) and 0.0137 (inactive)
same,log fold change Tl+ flux,F380Y/beta4,-0.0339 (inactive) and 0.00749 (inactive)
same,log fold change Tl+ flux,[7],-0.0374 (inactive) and -0.0597 (inactive)
same,log fold change Tl+ flux,R275C,-0.059 (inactive) and 0.00561 (inactive)
same,log fold change Tl+ flux,R275C/beta1,-0.0389 (inactive) and 0.036 (inactive)
same,log fold change Tl+ flux,R275C/beta2Delta,-0.014 (inactive) and 0.0171 (inactive)
same,log fold change Tl+ flux,R275C/beta4,-0.00901 (inactive) and 0.0176 (inactive)
same,log fold change Tl+ flux,R275C/Slo1WT/beta2,-0.0516 (inactive) and 0.0164 (inactive)
C=C(C)[C@H]1Cc2c(ccc3c2O[C@@H]2COc4cc(OC)c(OC)cc4[C@@H]2C3=O)O1,AC50,[6],1.48 µM (active)
CC(C)N(CCC(C(N)=O)(c1ccccc1)c1ccccn1)C(C)C (stereo not drawn),fluorescence ratio,[2],0.1 (active)
same,inhibition,[3],-3.18% (inactive)
same,inhibition,[4],-3.53% (inactive)
same,fluorescence ratio,[5],1.04 (inactive)
same,log fold change Tl+ flux,F380Y,-0.0248 (inactive)
same,log fold change Tl+ flux,F380Y/beta1,0.0372 (inactive)
same,log fold change Tl+ flux,F380Y/beta2Delta,0.00612 (inactive)
same,log fold change Tl+ flux,F380Y/beta4,0.017 (inactive)
same,log fold change Tl+ flux,[7],0.0168 (inactive)
same,log fold change Tl+ flux,R275C,0.00817 (inactive)
same,log fold change Tl+ flux,R275C/beta1,-0.022 (inactive)
same,log fold change Tl+ flux,R275C/beta2Delta,-0.0143 (inactive)
same,log fold change Tl+ flux,R275C/beta4,-0.0304 (inactive)
same,log fold change Tl+ flux,R275C/Slo1WT/beta2,0.00641 (inactive)
O=C(O)c1nn(Cc2ccc(Cl)cc2Cl)c2ccccc12,outcome,[6],inactive
